Several values for one entry are separate records, joined by “and”; a condition that tells them apart may be missing. Equal entries are not always repeated. Records with an inconclusive call do not appear. Activity calls are given as the source filed them. Unless noted, calls follow the shape of the dose curve; as a rule, active = well fitted curve in the direction sought with a large enough effect; inconclusive = small, poorly fitted or top-dose-only effect, or another doubt; inactive = no such curve, though single readings can be large; an effect the other way counts as inactive or inconclusive.

Assay [1] deals with Retinoic acid receptor RXR-alpha (Homo sapiens) (UniProt P19793). As to the kind of experiment: qHTS assay for small molecule agonists of retinoid X receptor alpha signaling (AID 588544; calls by dose curve;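 also: 0% = DMSO basal wells and 100% = reference agonist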). Background: qHTS replaces the single test concentration by a dilution series.
Retinoic acid receptor RXR-alpha (Homo sapiens), sequence (P19793 whole entry, looked up): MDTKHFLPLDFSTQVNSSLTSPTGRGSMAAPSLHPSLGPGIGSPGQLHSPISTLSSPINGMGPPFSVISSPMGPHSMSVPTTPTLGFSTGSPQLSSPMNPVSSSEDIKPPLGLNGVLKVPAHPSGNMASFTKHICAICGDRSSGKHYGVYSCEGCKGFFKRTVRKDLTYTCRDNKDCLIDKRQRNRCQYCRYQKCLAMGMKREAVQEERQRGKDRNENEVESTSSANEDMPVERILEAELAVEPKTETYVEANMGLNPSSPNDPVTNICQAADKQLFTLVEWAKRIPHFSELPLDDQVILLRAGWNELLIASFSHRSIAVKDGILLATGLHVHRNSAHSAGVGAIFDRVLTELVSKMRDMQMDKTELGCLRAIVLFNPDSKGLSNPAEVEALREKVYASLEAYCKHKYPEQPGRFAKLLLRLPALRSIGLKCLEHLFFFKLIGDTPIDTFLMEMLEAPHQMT
Assay [2] deals with Thyroid hormone receptor beta (Homo sapiens) (UniProt P10828). As to the kind of experiment: qHTS assay for small molecule agonists of thyroid hormone receptor beta signaling (AID 588545; calls by dose curve;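 also: 0% = DMSO only and 100% = 10 nM T3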). The method in brief:
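TR-UAS-bla-GripTite HEK 293 cells in medium with 2% charcoal/dextran FBS, 0.1 mM NEAA and 1 mM sodium pyruvate were treated with titrated compounds for 18 hrs at 37 C. Beta-lactamase reporter was read with CCF4 dye (ex 405, em 460/530 nm); EC50 from Hill fits.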

A short description of assay [3]: qHTS assay for small molecule antagonists of retinoid X receptor alpha signaling (AID 588546; active = well fitted inhibition curve with a large enough effect in the signal ratio, with a control signal flat, not every such curve was filed as active; the % refers to the signal ratio;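 also: cells stimulated with 9-cis-retinoic acid as agonist; % is scaled to controls: 0 for no effect and ±100 for the full control effect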). The following applies: HEK293T RXRa-UAS-bla, beta-lactamase ratio, antagonist mode; measured here: W530 green channel, cytotoxicity proxy. The method in brief: (§1)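 Beta-lactamase reporter inhibition, read as CCF4 fluorescence ratio (ex 405, em 460/530 nm) after 2 h at RT. HEK293T UAS-bla cells, 2500/well, were stimulated with 9-cis-RA at 500 or 100 nM final alongside test compound for 18 h at 37 C.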

For assay [4], the target named is Retinoic acid receptor RXR-alpha (Homo sapiens) (UniProt P19793). The assay is described as above. The following applies: HEK293T RXRa-UAS-bla, beta-lactamase ratio, antagonist mode. The method in brief: as §1
The target in assay [5] is Thyroid hormone receptor beta (Homo sapiens) (UniProt P10828). As to the kind of experiment: qHTS assay for small molecule antagonists of thyroid hormone receptor beta signaling (AID 588547; active = well fitted inhibition curve with a large enough effect in the signal ratio, with a control signal flat, not every such curve was filed as active; the % refers to the signal ratio;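 also: cells stimulated with 0.4 nM T3 agonist during compound exposure; % is scaled to controls: 0 for no effect and ±100 for the full control effect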). The following applies: TR-UAS-bla HEK293, beta-lactamase ratio, antagonist mode, 18 h. The method, boiled down:
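Inhibition of T3-driven (0.4nM final) beta-lactamase reporter activity was measured over 0.59 nM to 92 uM compound after 18 h at 37 C. The cells were GripTite HEK293 TR-UAS-bla in charcoal/dextran-stripped serum, with CCF4 ratio read-out and IC50 from Hill fits.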

The target of assay [6] is Voltage-gated inwardly rectifying potassium channel KCNH2 (Homo sapiens) (UniProt Q12809). As to the kind of experiment: qHTS Assay for Small Molecule Inhibitors of the Human hERG Channel Activity (AID 588834).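 Also: top concentration of the series differs between compounds; % is scaled to controls: 0 for no effect and ±100 for the full control effect; lower thallium flux fluorescence means stronger hERG block; nearly all actives have a fitted effect of over 50% in size.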 The method in brief: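 In hERG-transduced U2OS cells, dye-loaded for 1 hr at room temperature in dark, test compounds incubated 10 min at 37 °C before thallium stimulation. AC50 values derived by Hill modelling of concentration-response.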
Voltage-gated inwardly rectifying potassium channel KCNH2 (Homo sapiens), sequence (Q12809 whole entry, looked up): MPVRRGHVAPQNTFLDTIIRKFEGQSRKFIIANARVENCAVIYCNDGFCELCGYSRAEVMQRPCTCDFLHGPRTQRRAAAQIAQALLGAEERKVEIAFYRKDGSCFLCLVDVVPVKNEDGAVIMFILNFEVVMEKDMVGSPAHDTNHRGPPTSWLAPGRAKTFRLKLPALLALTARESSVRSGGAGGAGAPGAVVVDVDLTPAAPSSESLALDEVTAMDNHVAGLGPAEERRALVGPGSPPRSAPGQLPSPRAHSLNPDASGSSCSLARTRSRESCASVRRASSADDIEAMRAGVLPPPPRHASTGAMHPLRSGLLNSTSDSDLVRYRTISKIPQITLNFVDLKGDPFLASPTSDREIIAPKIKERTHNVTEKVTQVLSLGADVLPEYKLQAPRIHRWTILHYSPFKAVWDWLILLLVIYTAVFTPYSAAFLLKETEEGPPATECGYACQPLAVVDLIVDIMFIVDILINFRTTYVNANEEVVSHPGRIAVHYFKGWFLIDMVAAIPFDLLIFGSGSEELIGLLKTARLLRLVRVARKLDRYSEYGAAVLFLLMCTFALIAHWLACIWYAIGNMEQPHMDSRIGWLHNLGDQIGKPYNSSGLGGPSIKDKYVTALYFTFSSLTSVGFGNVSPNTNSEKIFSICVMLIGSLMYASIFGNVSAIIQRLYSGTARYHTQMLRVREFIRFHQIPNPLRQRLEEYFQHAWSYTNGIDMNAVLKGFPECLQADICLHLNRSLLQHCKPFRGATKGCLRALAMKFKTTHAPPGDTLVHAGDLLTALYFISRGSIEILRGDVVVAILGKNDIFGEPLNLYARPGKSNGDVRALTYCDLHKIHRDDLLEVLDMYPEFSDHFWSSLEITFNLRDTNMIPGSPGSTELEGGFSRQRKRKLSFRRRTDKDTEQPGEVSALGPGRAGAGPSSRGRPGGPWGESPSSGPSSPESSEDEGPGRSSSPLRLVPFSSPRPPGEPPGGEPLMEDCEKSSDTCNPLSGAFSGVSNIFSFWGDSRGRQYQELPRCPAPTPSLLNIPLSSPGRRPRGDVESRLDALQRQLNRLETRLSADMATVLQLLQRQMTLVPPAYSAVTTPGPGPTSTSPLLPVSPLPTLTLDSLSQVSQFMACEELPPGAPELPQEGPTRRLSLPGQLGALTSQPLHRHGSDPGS

The target of assay [7] is Luciferin 4-monooxygenase (Photinus pyralis) (UniProt P08659). As to the kind of experiment: Biochemical firefly luciferase enzyme assay for NPC (AID 624030).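 Also: purified P. pyralis luciferase at 10 nM with luciferin and ATP substrate; 0% = DMSO and -100% = full luciferase inhibition by PTC124 control; nearly all actives have a fitted effect of over 70% in size.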 The method in brief: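 Direct inhibition of firefly luciferase enzyme (10 nM final, 50 mM Tris Acetate) assessed by luminescence within 5 minutes. Percent activity scaled between DMSO and PTC124 positive control, with concentration-effect curves classified by fit quality and response.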
Luciferin 4-monooxygenase (Photinus pyralis), sequence (P08659 whole entry, looked up): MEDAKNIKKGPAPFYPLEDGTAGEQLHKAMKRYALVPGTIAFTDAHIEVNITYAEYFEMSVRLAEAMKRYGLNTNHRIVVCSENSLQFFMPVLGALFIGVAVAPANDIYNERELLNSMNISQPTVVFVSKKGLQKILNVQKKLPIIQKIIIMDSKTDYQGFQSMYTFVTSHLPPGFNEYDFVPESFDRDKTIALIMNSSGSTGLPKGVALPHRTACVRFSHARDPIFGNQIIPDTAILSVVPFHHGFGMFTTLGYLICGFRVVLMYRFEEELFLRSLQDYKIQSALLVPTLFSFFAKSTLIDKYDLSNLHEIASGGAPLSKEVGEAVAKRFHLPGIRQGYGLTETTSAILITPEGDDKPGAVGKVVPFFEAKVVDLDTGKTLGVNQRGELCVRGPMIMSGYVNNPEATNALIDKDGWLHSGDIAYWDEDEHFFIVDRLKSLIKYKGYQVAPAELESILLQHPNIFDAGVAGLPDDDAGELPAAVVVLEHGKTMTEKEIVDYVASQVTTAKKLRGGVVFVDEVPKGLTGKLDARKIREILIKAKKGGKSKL

A short description of assay [8]: qHTS assay for small molecule agonists of the antioxidant response element (ARE) signaling pathway (AID 651741; active = well fitted activation curve with a large enough effect in the signal ratio; the % refers to the signal ratio; also: % of control where 0% means no effect). The method in brief: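 Agonist activity is measured as ARE-driven beta-lactamase expression in a stable HepG2 reporter line, using 16 h compound treatment at 37 C and a FRET substrate fluorescence readout after 2 h.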
Assay [9] in a line: qHTS assay for small molecule activators of the p53 signaling pathway (AID 651743; active = well fitted activation curve with a large enough effect in the signal ratio, not every such curve was filed as active; the % refers to the signal ratio; also: % of control where 0% means no effect). The following applies: HCT-116 p53RE-bla, beta-lactamase FRET ratio, 16 h; activation: stronger effect = higher value. The method, boiled down: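 A beta-lactamase reporter under p53 response element control, stably carried by HCT-116 cells, reported pathway activation. Test compounds were applied for 16 hours at 37 C, and fluorescence was measured 2 hours after adding the B/G FRET substrate.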

Assay [10] in a line: qHTS assay for small molecule activators of the nuclear factor-kappa B (NF-kB) signaling pathway (AID 651749; active = well fitted activation curve with a large enough effect in the signal ratio; the % refers to the signal ratio; also: % of control where 0% means no effect). The note with it: NF-kB-bla ME-180 cells, beta-lactamase FRET ratio, 16 h; activation: stronger effect = higher value. The method in brief:
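FRET-based beta-lactamase detection in ME-180 cells reports NF-kB response-element-driven transcription following overnight (16 hr) compound treatment.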

The target in assay [11] is Peroxisome proliferator-activated receptor alpha (Homo sapiens) (UniProt Q07869). As to the kind of experiment: qHTS assay for small molecule agonists of the peroxisome proliferator-activated receptor alpha (PPARalpha) signaling pathway (AID 651778). Also: % of control where 0% means no effect. The following applies: PathHunter PPARalpha complementation, chemiluminescence, 6 h; stronger effect = higher value. The method, boiled down: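 Chemiluminescence from complemented enzyme reported PPARalpha activation in cells after 6 hr of compound treatment at 37 C. The detection reagent was incubated for 60 min at room temperature, and compounds were scored as agonists.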
Peroxisome proliferator-activated receptor alpha (Homo sapiens), sequence (Q07869 whole entry, looked up): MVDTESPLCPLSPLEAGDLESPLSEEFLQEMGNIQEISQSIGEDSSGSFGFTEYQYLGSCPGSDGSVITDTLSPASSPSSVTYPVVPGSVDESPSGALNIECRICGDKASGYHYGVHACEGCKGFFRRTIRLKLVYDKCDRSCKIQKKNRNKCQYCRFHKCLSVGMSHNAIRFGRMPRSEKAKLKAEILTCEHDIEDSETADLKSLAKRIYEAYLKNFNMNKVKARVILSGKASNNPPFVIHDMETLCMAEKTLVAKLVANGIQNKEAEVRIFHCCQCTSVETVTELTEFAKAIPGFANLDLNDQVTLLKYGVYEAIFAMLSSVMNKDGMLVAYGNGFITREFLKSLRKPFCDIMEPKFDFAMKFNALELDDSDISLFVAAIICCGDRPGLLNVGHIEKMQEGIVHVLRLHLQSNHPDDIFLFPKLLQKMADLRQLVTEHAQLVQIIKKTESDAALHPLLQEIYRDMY

Assay [12] concerns the target Nuclear receptor ROR-gamma (Homo sapiens) (UniProt P51449). As to the kind of experiment: qHTS assay for small molecule antagonists of the retinoid-related orphan receptor gamma (ROR-gamma) signaling pathway (AID 651802).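 Also: CHO cells with doxycycline-induced ROR-gamma expression; luciferase reporter luminescence driven by ROR response element; % is scaled to controls: 0 for no effect and ±100 for the full control effect; nearly all actives have a fitted effect of over 60% in size.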 The method in brief:
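Luciferase read-out: ONE-Glo luminescence after 30 min at room temperature, following 16hr doxycycline induction at 37C, 5% CO2 of CHO cells with TET-inducible ROR and RORE-LUC reporter; decreased luminescence = reduced reporter activity.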

The nature of assay [13]: qHTS assay for small molecule agonists of the antioxidant response element (ARE) signaling pathway measured by Nrf2-dependant transcriptional activity (AID 720636; active = well fitted curve in the direction sought with a large enough effect in the repeat runs; an effect the other way counts as inactive or inconclusive;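 also: HepG2 cells with an ARE-driven luciferase reporter; % of control where 0% means no effect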). The method in brief: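 Nrf2-dependent transcription is measured in ARE-luc HepG2 cells: compound is applied for 16 hr at 37 C after a 6 hr attachment period, and luciferase activity is quantified by luminescence using ONE-Glo.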

A short description of assay [14]: qHTS assay for small molecule antagonists of the retinoid-related orphan receptor gamma (ROR-gamma) signaling pathway - cell viability counter screen (AID 720652; active = well fitted curve in the direction sought with a large enough effect in the repeat runs; an effect the other way counts as inactive or inconclusive;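 also: CHO reporter cells with doxycycline-induced ROR-gamma expression; compound exposure lasted 16 hr before ATP read; % is scaled to controls: 0 for no effect and ±100 for the full control effect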). The method in brief:
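CHO RORE-LUC/TET-ROR line, 1,000 cells/well, 37 C 5% CO2 5 hr; cpd or DMSO + doxycycline induction, 16 hr. CellTiter-Glo, 30 min RT, luminescence = ATP content.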

Assay [15] in a line: qHTS assay for small molecule agonists of the antioxidant response element (ARE) signaling pathway measured by Nrf2-dependant transcriptional activity - cell viability counter screen (AID 720653; active = well fitted curve in the direction sought with a large enough effect in the repeat runs; an effect the other way counts as inactive or inconclusive; also: % is scaled to controls: 0 for no effect and ±100 for the full control effect). The note with it: ARE-bla HepG2 viability, CellTiter-Glo ATP luminescence, 16 h; max response: stronger effect = lower value. The method, boiled down:
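Cytotoxicity counter screen: intracellular ATP quantified by CellTiter-Glo luminescence in the same ARE-bla HepG2 plates, after 16 h compound exposure and a 2 h beta-lactamase substrate step.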

Assay [16] can be described thus: qHTS Assay for Identifying Gametocytocidal Compounds (AID 743244).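 Also: % is scaled to controls: 0 for no effect and ±100 for the full control effect; actives lower the fluorescent signal which means gametocytes are killed.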 The note with it: P. falciparum 3D7 stage III-V gametocytes, alamarBlue, 72 h; max response: stronger effect = lower value. The method, boiled down:
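P. falciparum 3D7 stage III–V gametocytes (20,000 cells/well) were exposed to compounds for 72 h at 37 °C, 5% CO2. AlamarBlue was then added for 24 h; decreased resorufin fluorescence (Ex 525/Em 598 nm) indicated loss of viability.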

Assay [17] in a line: qHTS assay for cell viability of HEK293 cells (AID 743288). Also: % is scaled to controls: 0 for no effect and ±100 for the full control effect; nearly all actives have a fitted effect of over 50% in size. The note with it: ATP luminescence (CellTiter-Glo), 18 h; max response: stronger effect = lower value. The method in brief:
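After 18 h compound exposure at 37 C, parental HEK293 cells (2,000/well) are lysed with CellTiter-Glo and luminescence is read following 30 min at room temperature.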

The nature of assay [18]: qHTS assay for cell viability of the p53RE-bla HCT-116 cell line (AID 743292). Also: % is scaled to controls: 0 for no effect and ±100 for the full control effect; nearly all actives have a fitted effect of over 55% in size. The method in brief:
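ATP-based luminescence, 16 h compound exposure at 37 C, p53RE-bla HCT-116 cells at 4,000/well.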

In assay [19] the target is Cytochrome P450 2D6 (Homo sapiens) (UniProt P10635). As to the kind of experiment: Cytochrome P450 family 2 subfamily D member 6 (CYP2D6) small molecule antagonists: luciferase biochemical (cell-free) qHTS assay (AID 1645840; active = well fitted curve in the direction sought with a large enough effect in the repeat runs; an effect the other way counts as inactive or inconclusive; also: % is scaled to controls: 0 for no effect and ±100 for the full control effect; nearly all actives have a fitted effect of over 55% in size). The method in brief: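 P450-Glo CYP2D6 system: proluciferin substrate converted by enzyme to luciferin, read by luminescence proportional to activity. Enzyme-substrate mix with compound 10 min at room temperature, then NADPH regeneration 1 h before detection reagent.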
Cytochrome P450 2D6 (Homo sapiens), sequence (P10635 whole entry, looked up): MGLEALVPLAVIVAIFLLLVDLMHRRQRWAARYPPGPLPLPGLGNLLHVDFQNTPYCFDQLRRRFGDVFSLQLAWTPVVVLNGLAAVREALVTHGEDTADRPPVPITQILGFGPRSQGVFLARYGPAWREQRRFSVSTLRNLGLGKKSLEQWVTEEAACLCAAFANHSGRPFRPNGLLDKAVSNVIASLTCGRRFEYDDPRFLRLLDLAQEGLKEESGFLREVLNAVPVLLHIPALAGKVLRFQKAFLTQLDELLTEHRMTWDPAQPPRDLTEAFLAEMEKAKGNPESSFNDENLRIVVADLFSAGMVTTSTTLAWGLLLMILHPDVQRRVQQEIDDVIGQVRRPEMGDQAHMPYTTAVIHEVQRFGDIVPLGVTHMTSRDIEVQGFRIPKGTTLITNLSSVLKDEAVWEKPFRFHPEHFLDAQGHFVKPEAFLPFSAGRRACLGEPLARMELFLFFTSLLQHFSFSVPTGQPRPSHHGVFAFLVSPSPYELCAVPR

In assay [20] the target is Cytochrome P450 2C9 (Homo sapiens) (UniProt P11712). As to the kind of experiment: Cytochrome P450 family 2 subfamily C member 9 (CYP2C9) small molecule antagonists: luciferase biochemical (cell-free) qHTS assay (AID 1645842; active = well fitted curve in the direction sought with a large enough effect in the repeat runs; an effect the other way counts as inactive or inconclusive; also: % is scaled to controls: 0 for no effect and ±100 for the full control effect; nearly all actives have a fitted effect of over 55% in size). The method in brief:
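P450-Glo CYP2C9 system: proluciferin substrate with enzyme in mix containing 0.4% BSA, 10 min at room temperature, then NADPH regeneration solution added and incubated 1 h at 37C. Detection reagent stopped reaction; luminescence read after 20 min as RLU.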

In a further assay the test system is KB-3-1. As to the kind of experiment: Cytotoxic Profiling of Annotated Libraries Using Quantitative High-Throughput Screening (AID 1296008). Also: % is scaled to controls: 0 for no effect and ±100 for the full control effect; nearly all actives have a fitted effect of over 60% in size. The following applies: Five cell lines viability, CellTiter-Glo ATP luminescence, 48-72 h; max response: stronger effect = lower value. The method, boiled down: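 Cytotoxicity was measured as CellTiter-Glo ATP luminescence, read after 10 min at room temperature. Compound treatment of the cells lasted 48 or 72 hr at 37 degrees Celsius in a qHTS format.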

For a further assay, the system named is astro. As to the kind of experiment: Drug repurposing screens with cells derived from glioblastoma tumor samples (AID 1345199). Also: % is scaled to controls: 0 for no effect and ±100 for the full control effect; nearly all actives have a fitted effect of over 40% in size. The note with it: viability, ATP luminescence, 48 h; series mostly up to 45.9 µM. The method, boiled down: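 Primary testing used CD133+ neurospheres from four GBM patients, seven concentrations, 48 h exposure and ATP-based viability; confirmation added three slower-growing patient lines.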

In assay [21] the target is Nuclear receptor subfamily 1 group I member 2 (Rattus norvegicus) (UniProt Q9R1A7). As to the kind of experiment: qHTS assay for small molecule activators of the rat pregnane X receptor (rPXR) signaling pathway (AID 651751; call rule not given here; also: 0% is about no effect). The following applies: rPXR reporter cells, luciferase (One-Glo), 24 h.
Nuclear receptor subfamily 1 group I member 2 (Rattus norvegicus), sequence (Q9R1A7 whole entry, looked up): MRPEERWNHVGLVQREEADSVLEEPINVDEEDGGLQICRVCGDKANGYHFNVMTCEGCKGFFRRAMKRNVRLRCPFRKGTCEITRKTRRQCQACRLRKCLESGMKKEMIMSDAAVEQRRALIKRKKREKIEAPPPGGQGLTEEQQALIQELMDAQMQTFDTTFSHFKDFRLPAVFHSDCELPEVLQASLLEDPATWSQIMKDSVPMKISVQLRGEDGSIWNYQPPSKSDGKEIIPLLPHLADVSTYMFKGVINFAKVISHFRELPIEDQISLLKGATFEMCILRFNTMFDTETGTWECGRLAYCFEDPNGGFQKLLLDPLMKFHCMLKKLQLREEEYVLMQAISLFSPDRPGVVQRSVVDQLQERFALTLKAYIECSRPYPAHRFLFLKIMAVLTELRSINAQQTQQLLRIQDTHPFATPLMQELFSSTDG
Assay [22] in a line: qHTS assay for small molecule activators of the human pregnane X receptor (PXR) signaling pathway (AID 720659; call rule not given here; also: 0% is about no effect).

Thyroid hormone receptor beta (Homo sapiens), sequence (P10828 whole entry, looked up): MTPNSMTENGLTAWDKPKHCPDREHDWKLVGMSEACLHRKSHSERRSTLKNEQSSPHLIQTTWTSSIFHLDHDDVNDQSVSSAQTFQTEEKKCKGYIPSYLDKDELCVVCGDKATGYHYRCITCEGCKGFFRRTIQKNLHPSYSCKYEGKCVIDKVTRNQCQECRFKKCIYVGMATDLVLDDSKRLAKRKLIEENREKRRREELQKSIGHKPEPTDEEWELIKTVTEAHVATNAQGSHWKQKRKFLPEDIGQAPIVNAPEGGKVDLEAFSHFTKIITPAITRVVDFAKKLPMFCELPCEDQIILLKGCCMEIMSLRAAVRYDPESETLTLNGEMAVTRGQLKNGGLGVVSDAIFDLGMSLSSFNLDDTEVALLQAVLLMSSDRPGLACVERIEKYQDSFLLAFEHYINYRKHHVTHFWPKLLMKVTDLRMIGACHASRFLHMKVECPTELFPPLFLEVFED
Cytochrome P450 2C9 (Homo sapiens), sequence (P11712 whole entry, looked up): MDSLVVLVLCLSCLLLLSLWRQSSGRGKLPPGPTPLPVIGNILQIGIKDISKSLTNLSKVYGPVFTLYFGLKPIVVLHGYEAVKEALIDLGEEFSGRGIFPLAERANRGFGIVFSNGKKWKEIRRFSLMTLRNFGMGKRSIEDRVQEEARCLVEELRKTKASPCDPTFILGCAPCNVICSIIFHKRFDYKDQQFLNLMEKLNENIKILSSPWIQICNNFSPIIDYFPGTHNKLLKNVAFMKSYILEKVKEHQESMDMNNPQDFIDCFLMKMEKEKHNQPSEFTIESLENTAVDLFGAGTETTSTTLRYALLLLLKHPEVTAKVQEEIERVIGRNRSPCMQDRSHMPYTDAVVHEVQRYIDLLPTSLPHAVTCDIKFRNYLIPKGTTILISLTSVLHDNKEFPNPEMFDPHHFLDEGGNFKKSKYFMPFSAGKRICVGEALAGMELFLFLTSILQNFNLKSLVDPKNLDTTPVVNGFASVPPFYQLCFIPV

Take `CCOc1cc(C=O)ccc1O`: the call in assay [1], in assay [14], in assay [18] and in [22] was inactive. Besides, the Potency result in [2], in [6], in [7], in assay [8], in assay [12] and in assay [13] was “inactive” in each case. For the same compound, the Potency entry (in assay [19]; in assay [20]; with astro) was “inactive” each time. Also, the max response in assay [3] was 0.367% and -12.6%; in assay [4], 1.38% (inactive) and 4.11% (inactive); in [11], -3.28% (inactive) and -2.59% (inactive); in assay [15] it was -16.9% (inactive) and 0.643% (inactive); in [16], -3.19% (inactive); in [17], -8.41% (inactive) and -7.59% (inactive). Moreover, the max response was -13% (inactive) in the assay with KB-3-1; -3.58% (inactive) and -0.453% (inactive) in assay [21]. In [5], the activity change % (negative = inhibition) was 6.05% (inactive) and -14.6% (inactive). Also, the activation in [9] is -1.8% (inactive); in assay [10], -0.0137% (inactive) and -0.605% (inactive).
